Source: PubChem (National Center for Advancing Translational Sciences (NCATS))
Only some compounds are listed: those with a hit (about 10% of all), similar ones and a draw of the others.
ALOX12 inhib: 12-hLO (ALOX12) enzyme inhibition; purified 12-hLO, xylenol orange hydroperoxide absorbance; Potency, µM (highest dose often 57.1 µM), hits mostly inhibitors; 150,000 compounds, 0.12% hits; AID 1452; active = well fitted inhibition curve with a large enough effect; inconclusive = small, poorly fitted or top-dose-only effect; also: nearly all actives have a fitted effect of over 55% in size
Target sequence (P18054 whole entry, looked up): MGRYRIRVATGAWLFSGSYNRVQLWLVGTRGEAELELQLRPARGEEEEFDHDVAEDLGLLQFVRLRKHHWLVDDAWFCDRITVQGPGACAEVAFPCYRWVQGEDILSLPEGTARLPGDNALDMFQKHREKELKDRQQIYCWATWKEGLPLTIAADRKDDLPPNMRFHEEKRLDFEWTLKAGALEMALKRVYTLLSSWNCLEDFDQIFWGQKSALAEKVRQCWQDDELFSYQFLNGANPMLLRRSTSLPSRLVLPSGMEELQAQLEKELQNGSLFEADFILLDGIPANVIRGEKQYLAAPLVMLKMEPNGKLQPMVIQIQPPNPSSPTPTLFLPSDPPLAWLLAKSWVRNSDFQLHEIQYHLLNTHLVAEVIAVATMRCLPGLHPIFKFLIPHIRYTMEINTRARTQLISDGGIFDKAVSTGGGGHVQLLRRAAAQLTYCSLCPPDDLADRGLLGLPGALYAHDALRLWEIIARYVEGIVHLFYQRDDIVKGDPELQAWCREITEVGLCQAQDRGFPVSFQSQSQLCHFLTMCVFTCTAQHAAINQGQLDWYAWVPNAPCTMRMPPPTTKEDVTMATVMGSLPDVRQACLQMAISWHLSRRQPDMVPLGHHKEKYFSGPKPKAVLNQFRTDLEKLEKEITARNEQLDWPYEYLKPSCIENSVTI
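Hydroperoxide output read as Fe(III)-xylenol orange absorbance, 573-to-405 nm ratio, after 30 min reaction with 40 uM arachidonic acid. Enzyme: 150 nM purified human 12hLO, 15 min compound preincubation; 25 mM Hepes pH 7.0, room temperature.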
HPGD block: inhibitors of human 15-hydroxyprostaglandin dehydrogenase (HPGD) | Potency, µM, actives largely listed as inhibitors | 150,000 compounds, 4.3% hits | purified HPGD, NADH fluorescence kinetic, PGE2 substrate | P15428 | AID 894
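20 nM HPGD preincubated 15 min at room temperature with compound in 50 mM Tris-HCl pH 8, 0.01% Tween 20. Started with 1 mM NAD+ and 30 uM prostaglandin E2; NADH fluorescence (360/450 nm) read 5 times over 30-s intervals, last minus first.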
LMNA splice mod: modulators of lamin A splicing | Potency, µM (top dose mostly 46.1 µM), hits mostly inhibitors | HeLa LMNA splicing GFP/RFP minigene ratio, 48 h | 200,000 compounds, 0.01% hits | AID 1487; active = well fitted inhibition curve with a large enough effect in the signal ratio, with a control signal flat, not every such curve was filed as active; inconclusive = small, poorly fitted or top-dose-only effect, or effect the other way, or a change in a side signal; the % refers to the signal ratio
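S3 HeLa stable clones carrying a lamin A-EGFP splicing minigene plus DsRed2 were seeded at 600 cells/well in Opti-MEM with 2% FBS, pin-dosed and incubated 48 h at 37°C. Acumen cytometry (488 nm) gave the GFP/RFP total-intensity ratio.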
PNC assembly inh: inhibitors of perinucleolar compartment assembly; PC3M PTB-GFP, PNC prevalence imaging, 16 h; active compounds read low; activity change (PNC), negative = inhibition, % at 10 µM; 140,000 compounds, 3.1% hits; AID 2417;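 active = readout at or below -70, meaning at least 70% loss of cells showing the perinucleolar compartment, a nuclear body marking cancer cells; inconclusive = readout between -30 and a set limit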
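Read-out is percentage of cells bearing a perinucleolar compartment, from automated 20x imaging of fixed, Hoechst-stained PC3M PTB-GFP cells. Cells were seeded 4 h, then exposed 16 h to compound (23 nl of library stock) in duplicate plates.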
ALDH1A1 inh: ALDH1A1 (human) enzyme inhibition; Purified ALDH1A1, NADH fluorescence, propionaldehyde substrate; Potency, µM (titrated, usually from 75.3 µM), actives largely listed as inhibitors; 220,000 compounds, 7.3% hits; AID 1030
Numbers stand for hits; . = inactive; ? = inconclusive; / = no result shown; [ ] = remark or other dose. Unless noted, calls follow the shape of the dose curve; as a rule, active = well fitted inhibition curve with a large enough effect (not every such curve was filed as active); inconclusive = small, poorly fitted or top-dose-only effect, or another doubt; inactive = no such curve, though single readings can be large or run the other way.

SMILES	ALOX12 inhib	HPGD block	LMNA splice mod	PNC assembly inh	ALDH1A1 inh
COc1cc(-c2cc(=O)c3c(O)c(OC)c(OC)c(OC)c3o2)cc(OC)c1OC	.	.	?	/	11µM
COc1ccccc1CNS(=O)(=O)c1ccc2c(c1)CC(C)N2C(C)=O (configuration not stated)	/	/	.	/	/
CC(/C=N/NC(=O)c1cccs1)=C\c1ccco1	/	/	.	/	7.9µM
Cc1ccc(S(=O)(=O)/N=C(\CN2CCOCC2)N2CCCC2)cc1	.	.	.	?	.
COCCCNC(=O)CCCn1c(=O)c2cccn2c2ccccc21	/	/	.	/	/
Cc1ccc(C(=O)c2cc([N+](=O)[O-])ccc2N2CCOCC2)cc1	.	.	?	-96	?
COc1ccc(-c2noc(CSCC(=O)Nc3cc(OC)c(OC)c(OC)c3)n2)cc1OC	/	/	.	/	/
CC(C)(C)c1ccc(/C=C/C(=O)N2CCc3ccccc3C2)cc1	.	.	.[0.0737 µM]	.	.
CCOC(=O)C1=C(C)NC(=O)CC1c1ccccc1 (configuration not stated)	.	.	.	.	.
CCNc1ncc2nc(-c3cccc(C#N)c3)c(=O)n(C)c2n1	.	?	/	/	?
CC1CC(=O)C2=C(C1)Nc1ncnn1C2c1ccccc1 (configuration not stated)	.	.	.	.	18µM
CCOC(=O)c1sc(NC(=O)CSc2ccccn2)c(C#N)c1C	.	.	.	.	25µM
O=C(c1cc(-c2cccs2)on1)N1CCCc2ccccc21	.	.	.	.	14µM
C/C(CCC(C)C)=N\NC(=O)COc1ccccc1-c1ccccc1	/	/	?	/	7.1µM
CCCc1[nH]n(-c2nc3ccccc3s2)c(=O)c1C=NCC(C)C	.	.	?	.	13µM
CCNC(=S)N1CCN(CCN=CC2=C(O)CC(c3ccco3)CC2=O)CC1 (configuration not stated)	.	.	.	.	.
CN(Cc1cccc2ccccc12)Cc1cccc2ccccc12	.[11.4 µM]	.	/	/	.[13.5 µM]
CC(C)(C)OC(=O)NCCCC1=CC2=CC(=O)C(C)(OC(=O)c3cnc4ccccc4n3)C(=O)C2=CO1 (configuration not stated)	.	.	/	/	.
C=CCc1cccc(/C=N/NC(=O)CNc2cccc3ccccc23)c1O	.	.	?	-84	?
O=C(c1ccco1)N1CCN(c2nc(C3CC3)nc3sc4c(c23)CCCC4)CC1	.	?	?	.	22µM
CC(C)c1nc2ccccc2c2nnc(SCC(=O)NCc3ccco3)n12	.	.	.	.	.
O=C(NC(=S)Nc1ccc2c(c1)OCCO2)c1cccc2ccccc12	?	.	?	.	13µM
NC(=O)Nc1cccc2ccccc12	.	.	.	-105	.
CCc1ccccc1NC(=O)C(=O)NCC(c1cccnc1)N1CCN(c2ccccc2F)CC1 (configuration not stated)	/	/	.	/	/
O=C1S/C(=C\C=C\c2ccco2)C(=O)N1c1ccc(O)cc1	?	.	.	.	18µM
SMILES	ALOX12 inhib	HPGD block	LMNA splice mod	PNC assembly inh	ALDH1A1 inh
CCCCCCC(=O)N(O)C1CC(=O)N(c2ccc(C)cc2)C1=O (configuration not stated)	.	7.9µM	?	.	0.45µM
O=C(CSc1ncc(-c2ccccc2)n1C1CCCC1)N1CCc2ccccc21	.	.	.	.	3.55µM
O=S(=O)(CCc1ccccc1)c1nc2ccccc2s1	/	.	/	/	.
Cc1ccc(C(=O)N2CCN(c3ccc([N+](=O)[O-])c(NCc4cccnc4)c3)CC2)cc1	.	.	.	.	13µM
COc1ccc(Oc2nc3c(c(=O)n(C)c(=O)n3C)n2Cc2ccccc2)cc1	.	.	.	.	16µM
COc1ccc2c(Cl)c(-c3nnc4n3CCCCC4)sc2c1	.	1µM	.	.	?
CCOC(=O)c1c(C)oc(NC(=O)CCl)c1C(=O)OCC	/	/	/	/	3.5µM
COCCCNC(=O)/C=C/c1c(Cl)cccc1Cl	.	16µM	.	.	.
COc1ccc(-c2coc3ccc(OC4OC(COC(C)=O)C(OC(C)=O)C(OC(C)=O)C4OC(C)=O)cc3c2=O)cc1 (configuration not stated)	.	.	/	/	.
Cc1nnc(SCC(=O)NCCN2C(=O)CSC2=O)n1-c1ccccc1	/	/	.	/	.
O=C(/C=C/c1ccco1)NCC1CCCO1 (configuration not stated)	.	?	.	.	22µM
CCCOC(=O)c1ccc(NC(=O)C2C3C=CC(O3)C2C(=O)O)cc1 (configuration not stated)	.	?	.	.	1.8µM
O=S(=O)(NCCc1csc2nc(-c3ccccc3)nn12)c1cccs1	/	/	.	/	/
CC(C)(C)c1c2c(c(C(C)(C)C)c3c1OCN(Cc1ccccc1)C3)OCN(Cc1ccccc1)C2	.[11.4 µM]	.	/	/	.[13.5 µM]
COC(=O)c1ccc(C(/C=C/[C@@H](C)C(=O)NCc2ccc(OC)c(O)c2)NC(=O)OCc2ccccc2)cc1 (some centres not stated)	.	.	/	/	?
Cc1nc(N2CCN(C(=O)c3ccco3)CC2)c2c3c(sc2n1)CC(C)CC3 (configuration not stated)	/	/	?	/	13µM
CCCCc1ccc(-c2nc(-c3ccncc3)no2)cc1	.	.	.	.	6.3µM
O=C(CSc1ccc2nnc(CCNS(=O)(=O)c3ccccc3)n2n1)Nc1nc2ccccc2s1	.	.	?	.	25.1µM
COc1ccccc1CNc1ccnc(-c2cccc(NS(C)(=O)=O)c2)n1	/	/	.	/	.
O=C(O)c1cc(Cl)cc(Cc2cc(Cl)cc(C(=O)O)c2O)c1O	.[11.4 µM]	?	/	/	?
Cc1ccc(NC(=O)CN2C(=O)c3cccnc3Sc3ccccc32)cc1C	/	/	.	/	/
O=C1NCCCC2c3cc(O)c4ccccc4c3OC12N1CCCCC1 (configuration not stated)	.	.	?	?	?
FC(F)(F)c1ccccc1-c1nc(NC2CC2)c2ccccc2n1	/	/	.	/	.
O=S(=O)(Nc1ccc(Cl)cc1Cl)c1cc(Cl)ccc1Cl	.	?	/	/	.
CC(C)C1COc2cc3oc(=O)ccc3cc2O1 (configuration not stated)	.	?	/	/	?
COc1ccc([C@@H](Nc2ncccn2)c2cc3c(cc2O)OCO3)cc1	.[11.4 µM]	.	/	/	.[13.5 µM]
Cc1ccc(S(=O)(=O)N[C@H](CO)C(=O)O)cc1	.[11.4 µM]	.	/	/	.[13.5 µM]
CC1(C)CC(=O)C(=Cc2cn(CCC#N)nc2-c2ccc(Cl)cc2)C(=O)C1	.	16µM	.	.	.
CCCN1C(=O)C(O)(CC(=O)c2cccc(OC)c2)c2ccccc21 (configuration not stated)	.	.	.	.	4.5µM
